Results on 66 compounds are retold here after PubChem BioAssay AID1458 (National Center for Advancing Translational Sciences (NCATS), 2008).

SMILES strings stand for the structures. Out of some 210,000 compounds screened, about 5,900 (2.8%) were called active. About 5% were inconclusive and are not listed. The call rests on the fitted dose curve; in most records, active means well fitted activation curve with a large enough effect; inconclusive means small, poorly fitted or top-dose-only effect; inactive means no such curve, though single readings can be large or run the other way. Shown is part of a subset that was picked to be rich in actives. Where a call stands in place of a potency, no number is given.
Potency means the concentration at half of the fitted maximal effect.

This test in a line: qHTS Assay for Enhancers of SMN2 Splice Variant Expression. Further: nearly all actives have a fitted effect of over 55% in size. As to conditions: HEK293 SMN2-luciferase splicing reporter, luminescence, 30-36 h; series mostly up to 46.1 µM. From the text:
NIH Chemical Genomics Center [NCGC] NIH Molecular Libraries Probe Production centers Network [MLPCN] MLPCN Grant: R03 MH084179-01 Assay Submitter (PI): Elliot Androphy NCGC Assay Overview: Spinal muscular atrophy (SMA) is caused by insufficient levels of the survival motor neuron protein SMN. The SMN locus on chromosome 5q13 contains two inverted copies of SMN called SMN1 and SMN2 which are 99% identical at the amino acid level. SMN1 is a fully functional protein and SMN2 skips exon 7 90% of the time. Skipping of exon 7 produces non-functional protein product. 10% of the SMN2 protein includes exon 7 and is fully functional. In the SMA disease state, mutations in the SMN1 locus are the cause of the disease state. Because only 10% of SMN2 is of the fully functional form, it is not sufficient to overcome the deficiency produced by the loss of the SMN1 product. A therapy that either increase the amount of SMN2 product made or to increase the inclusion of exon 7 has been proposed for the treatment of SMA. We have designed an assay to identify small molecules that can increase the amount of functional SMN2 product by appending a luciferase reporter gene after the native SMN2 gene, such that inclusion of exon 7 in the expressed product places the luciferase sequence in frame, thus generating functional luciferase enzyme.
NCGC Assay Protocol Summary: This screen utilizes a luciferase reporter gene assay, combining the promoter and splicing based cassettes in tandem with the major portion of the native SMN2 cDNA, and then transfected into HEK293 cells. Compounds that increase luciferase signal presumably enhance expression of the functional SMN2 splice variant. Passaging media contained DMEM w/ glutamax (+phenol red) 10% FCS, 1x pen/strep, 200 ug/ml hygro, 1x sodium pyruvate. Assay media contained DMEM w/ glutamax (-phenol red) 10% FCS, 1x pen strep, 1x pyruvate Sequence, Parameter, Value, Description (1) Cells, […], 2000 cells/well, 1536 TC treated White solid bottom plate (2) Time, 10-12 hours, 37C 5% CO2 (3) Compound, 23 nl, MLSMR Library (4) Control Compound, 23 nL, Sodium butyrate st 4.5mM (final) conc (5) Time, 30-36 hours, 37C 5% CO2 (6) Reagent, 3 ul, One Glo (TM) from Promega (7) Time, 5-15 minutes, Room temp (8) Detector, Viewlux: luminescent read, 60 second integration, high speed 2x binning Keywords: Spinal muscular atrophy, SMA, SMN2, high throughput screening, MLSMR, MLPCN, NIH Roadmap, qHTS and NCGC
Turning to `COc1ccc(C(=O)n2nc(-c3ccc(C)cc3)nc2N)cc1OC`, the Potency entry was “inactive”. For the compound `COc1cc2ccccc2cc1C(=O)Nc1cccc(-c2nc3ccccc3o2)c1`, the Potency entry is “inactive”. Regarding `CN(c1ccc(C(=O)NCCC2=CCCCC2)cc1)S(C)(=O)=O`, the Potency was 11.2 µM (active). For `CCOc1ccc(NC(=O)CC2C(=O)N(c3cccc(OC)c3)C(=O)N2C2CCCCC2)cc1` (stereo unspecified) the value was “inactive”; for `Cc1c(NC(=O)Nc2ccc(F)c(Cl)c2)c(=O)n(-c2ccccc2)n1C`, “inactive”.

For `CCOc1cccc(C(=O)Nc2cccnc2)c1`, the Potency result is “inactive”.

With `O=C(c1ccc(C(F)(F)F)cc1)N1CCC(c2nc(-c3ccc(S(=O)(=O)N4CCCC4)cc3)no2)CC1`, the Potency entry was “inactive”. With `COc1ccc(NC(=O)CCN2CCN(CCO)CC2)cc1` the entry was “inactive”. Take `CCOc1cccc(NC(=O)CSc2ncc(-c3ccc(Cl)cc3)[nH]2)c1`: the Potency entry is “inactive”. With `Cc1ccnc(N2CCCC(C(=O)Nc3cc(F)ccc3C)C2)n1` (stereo unspecified) the entry was “inactive”; with `O=C(/C=C/c1ccco1)Nc1ccc(Oc2ccccc2)cc1`, “inactive”; with `CC(C)Cc1cc(C(=O)NCCc2ccccc2)no1`, 12.6 µM (active).

On to `N#Cc1nc(/C=C/c2ccc(F)cc2)oc1NCc1ccc(F)cc1`, for which the Potency entry is “inactive”. Consider `COc1ccc(C2=NC3(CCCCC3)N(CC(=O)Nc3ccc(C(C)C)cc3)C2=O)cc1`, for which the Potency entry was “inactive”. As for `c1ccc(CSc2nnc(-c3ccco3)n2Cc2ccccc2)cc1`, the Potency is 22.4 µM (active). Consider `Cc1ccc(C(C(=O)NCc2ccco2)N(CC2CCCO2)C(=O)Cn2nnc3ccccc32)cc1` (stereo unspecified), for which the Potency result was “inactive”. For `COc1ccc(/C=N\NC(=O)c2sc(N)nc2C)cc1OC` the value was “inactive”. Regarding `O=C(NCCOc1ccccc1)c1ccccc1`, the Potency was 12.6 µM (active). Take `O=C(c1ccc(F)cc1)N1CCCC(c2nc(-c3cccs3)no2)C1` (stereo unspecified): the Potency entry is “inactive”. In the case of `Cc1noc(/C=C/N(C)C)c1S(=O)(=O)N1CCCC(C(=O)Nc2cccc(F)c2)C1` (stereo unspecified), the Potency entry is “inactive”.

Take `Brc1ccc(-c2nnc(-c3ccccc3)o2)o1`: the Potency is 14.1 µM (active).

As for `COc1ccc(-c2cc(C(F)(F)F)nc(SCC(=O)N(C)Cc3ccccc3)n2)cc1OC`, the Potency entry is “inactive”.

Turning to `COc1cc(OC)cc(C(=O)OCC(=O)Nc2ccc(F)cc2F)c1`, the Potency result was “inactive”.

As to `Cc1ccc(-c2cc(C(F)(F)F)c(C#N)c(SCC(=O)Nc3ccccc3)n2)cc1`, the Potency entry was “inactive”. In the case of `S=C(Nc1cccc(Cl)c1)Nc1ccc2cn[nH]c2c1`, the Potency entry is “inactive”. As to `COc1ccc(NC(=O)c2ccc(C#CC(C)(C)O)cc2)cc1`, the Potency entry is “inactive”. As for `CCOC(=O)CSc1nnc(NC(=O)c2cccc(S(=O)(=O)N3CCCCC3)c2)s1`, the Potency entry is “inactive”. In the case of `CC(C)C(=O)Nc1cccc(NC(=O)c2ccc([N+](=O)[O-])cc2Cl)c1`, the Potency result is “inactive”.

As for `Cc1cc(-c2n[nH]c(=S)n2/N=C/C(Br)=C/c2ccccc2)n[nH]1`, the Potency entry was “inactive”. Regarding `CC(C)CNC(=O)c1cc(-c2ccc(Br)cc2)on1`, the Potency was 12.6 µM (active). For `CCOC(=O)C1CCCN(CC(=O)Nc2cc(C)c3c(=O)oc4ccccc4c3n2)C1` (stereo unspecified) the value was “inactive”; for `CSc1ccc(/C=N\NC(=O)COc2ccc(Cl)cc2Br)cc1`, “inactive”; for `CCC(C(=O)Nc1cccc(Cl)c1C)n1nc(-c2ccc(C)cc2)ccc1=O` (stereo unspecified), “inactive”. With `COc1ccc(-c2noc(-c3ccc(C)cc3)n2)cc1`, the Potency is 17.8 µM (active). Turning to `COc1ccc(-c2cc(-c3ccc(F)cc3)nc3c2COc2ccccc2-3)cc1`, the Potency result is “inactive”. `CC(=O)c1ccc(NC(=S)NC(=O)CC(C)C)cc1`: the Potency is 7.94 µM (active). With `Cc1ccc(-c2noc(CSc3nnc(-c4cccs4)n3C)n2)cc1`, the Potency entry was “inactive”. For `CCn1c2ccccc2c2cc(NC(=O)COc3ccc(C)cc3C)ccc21` the value was “inactive”; for `COC(=O)C1=C(c2ccccc2)c2ccccc2S(=O)(=O)N1CC(=O)Nc1ccccc1C(F)(F)F`, “inactive”. Regarding `CCOC(=O)c1ccc(N2C(=O)c3[nH]nc(-c4ccccc4)c3C2c2ccc(C(C)C)cc2)cc1` (stereo unspecified), the Potency result was “inactive”. As for `Cc1cc(NC(=O)CCC2COc3ccccc3O2)no1` (stereo unspecified), the Potency is 12.6 µM (active). As to `Nc1nnc(SCC(=O)Nc2ccc3nc(SCC(=O)Nc4ccccc4)sc3c2)s1`, the Potency result is “inactive”. In the case of `Cc1ccc(S(=O)(=O)N(Cc2nc(-c3ccc(Cl)cc3)no2)C2CCCCC2)cc1`, the Potency result is “inactive”. As to `O=C(NC1CC1)c1ccc(-c2ccccc2)cc1`, the Potency is 11.2 µM (active). As for `COc1ccc(C(CC(=O)c2ccccc2)S(=O)(=O)c2ccccc2)cc1` (stereo unspecified), the Potency is 12.6 µM (active). For the compound `Cc1nc2cc(NC(=O)NCc3ccccc3)ccc2o1`, the Potency result is “inactive”.

`c1ccc(CCc2nc(-c3ccncc3)no2)cc1`: the Potency result was “inactive”.

Regarding `O=C(Nc1cccc(-c2nc3ncccc3o2)c1)c1ccco1`, the Potency result was “inactive”. Take `O=C(Nc1ccc2c(c1)OCCO2)c1ccc(Cl)c(S(=O)(=O)N2CCCCC2)c1`: the Potency result is “inactive”. As for `Cc1nc2ccccc2cc1C(=O)N/N=C/c1ccc([N+](=O)[O-])cc1`, the Potency result is “inactive”.

With `COc1cc(/C=C/CO)cc(OC)c1O[C@@H]1O[C@H](CO)[C@@H](O)[C@H](O)[C@H]1O`, the Potency result was “inactive”. Regarding `CCOC(=O)c1ccccc1NC(=O)CCc1c(C)nc2c(c1C)c(=O)n(C)c(=O)n2C`, the Potency result was “inactive”. As for `COc1ccc(-c2csc(NC(=O)COC(=O)Cc3ccc(Cl)cc3Cl)n2)cc1`, the Potency was 11.2 µM (active). With `CS(=O)(=O)n1nc(-c2ccccc2)nc1NCc1ccco1` the entry was “inactive”.

For the compound `COc1ccc(CCNCc2c(C(=O)O)c(C)n(Cc3cccc(C)c3)c2C)cc1OC`, the Potency result was “inactive”. `Cc1ccc(CN2COc3cc(C)c4c(oc(=O)c5ccccc54)c3C2)cc1`: the Potency result is “inactive”. For `Nc1ccc(S(=O)(=O)Nc2nccc(/C=C/c3ccc(Br)s3)n2)cc1`, the Potency entry is “inactive”. For `Cc1ccccc1-c1nc(CS(=O)(=O)CC(=O)Nc2cc(Cl)cc(Cl)c2)c(C)o1`, the Potency result is “inactive”. In the case of `COCCCNC(=O)c1c(NC(=O)c2cc(=O)c3cc(C)c(C)cc3o2)sc2c1CCCC2`, the Potency entry is “inactive”. On to `COc1ccccc1CNC(=O)CCn1c(=O)c2ccccc2n(CC(=O)Nc2cccc(Cl)c2)c1=O`, for which the Potency entry is “inactive”. Consider `CC(C)(C)NS(=O)(=O)c1ccc(NC(=O)NC2CCCCC2)cc1`, for which the Potency entry is “inactive”. Regarding `Cc1cccc(CSc2ccc(-c3cccs3)nn2)c1`, the Potency is 20 µM (active).

`COc1ccccc1N1CCN(C(=O)c2cc(-c3ccc(Cl)c(Cl)c3)on2)CC1`: the Potency result is “inactive”. Consider `CCOc1ccc2nc(N3CCC(C(=O)Nc4cc(C)ccc4C)CC3)sc2c1`, for which the Potency result is “inactive”.

`O=C(Cn1c(=O)n(Cc2cccs2)c(=O)c2cccnc21)Nc1ccc(F)cc1`: the Potency result is “inactive”. With `O=C(Nc1cccc2ccccc12)c1onc2c1CCCC2`, the Potency result was “inactive”.
